Several values for one entry are separate records, joined by “and”; a condition that tells them apart may be missing. Equal values may be shown once. Hit rate of the full screen: of about 5,500 compounds, about 2,000 (36%) were called active. Another 18% or so got no clear call; they are omitted. No stated cut-off is given here; in the data, active means normalized growth mostly below about 0.91 (no sharp cut-off); inconclusive means no clear call, values can overlap the other calls; inactive means mostly above about 0.92. This is one part of the list.
Test: chemical genetic growth profiling, strain panel (AID 1159580);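 further: tested at 20 µM; growth read once vehicle control cultures reached saturation at 30 °C; 1 = growth at the plate median or of vehicle wells; lower values mean less growth of the strain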
Settings: S. cerevisiae deletion strains, growth OD

Measured: normalized growth

CC(=O)O[C@H]1CC[C@@]2(C)C(C[C@@H](OC(C)=O)[C@]3(C)C2CC[C@@]2(C)[C@H](c4ccoc4)OC(=O)[C@H]4O[C@]423)C1(C)C (some centres not stated)
inactive: locus YAL013W, strain DEP1, active compounds read low 0.993 | locus YAL021C, strain ccr4, active compounds read low 1.01 | locus YAL026C, strain drs2, active compounds read low 1 | locus YAL030W, strain snc1, active compounds read low 0.99 | locus YBL061C, strain skt5, active compounds read low 0.996 | locus YBR009C, strain hhf1, active compounds read low 0.987 | locus YBR021W, strain FUR4, active compounds read low 0.999 | locus YBR023C, strain chs3, active compounds read low 0.997 | locus YBR171W, strain sec66, active compounds read low 1 | locus YBR229C, strain ROT2, active compounds read low 1 | locus YBR231C, strain swc5, active compounds read low 1.01 | locus YBR279W, strain paf1, active compounds read low 1 | locus YCL011C, strain gbp2, active compounds read low 0.993 | locus YCL016C, strain dcc1, active compounds read low 1 | locus YCL029C, strain bik1, active compounds read low 1.01 | locus YCL061C, strain MRC1, active compounds read low 1 | locus YCL069W, strain vba3, active compounds read low 0.998 | locus YCR088W, strain abp1, active compounds read low 0.995 | locus YDL005C, strain med2, active compounds read low 0.996 | locus YDL035C, strain GPR1, active compounds read low 0.998 | locus YDL040C, strain nat1, active compounds read low 0.988 | locus YDL074C, strain BRE1, active compounds read low 1.04 | locus YDL101C, strain DUN1, active compounds read low 1.03 | locus YDL185W, strain tfp1, active compounds read low 1.01 | locus YDL192W, strain arf1, active compounds read low 0.992 | locus YDR001C, strain nth1, active compounds read low 0.99 | locus YDR069C, strain doa4, active compounds read low 0.991 | locus YDR101C, strain arx1, active compounds read low 1.01 | locus YDR137W, strain rgp1, active compounds read low 1.08 | locus YDR159W, strain sac3, active compounds read low 0.983 | locus YDR162C, strain NBP2, active compounds read low 1.02 | locus YDR195W, strain ref2 0.93 | locus YDR297W, strain sur2, active compounds read low 0.999 | locus YDR318W, strain mcm21, active compounds read low 1.01 | locus YDR334W, strain swr1, active compounds read low 0.985 | locus YDR335W, strain msn5, active compounds read low 0.999 | locus YDR388W, active compounds read low 1.01 | locus YDR392W, strain spt3, active compounds read low 0.914 | locus YDR502C, strain sam2, active compounds read low 1.03 | locus YEL003W, strain gim4, active compounds read low 0.991 | locus YEL037C, strain rad23, active compounds read low 0.988 | locus YEL061C, strain CIN8 (second series), active compounds read low 0.987 | locus YEL061C, strain CIN8, active compounds read low 1.01 | locus YER015W, strain faa2, active compounds read low 0.998 | locus YER016W, strain bim1, active compounds read low 0.999 | locus YER110C, active compounds read low 1.02 | locus YER111C, strain swi4, active compounds read low 0.983 | locus YER155C, strain BEM2 (second series), active compounds read low 0.988 | locus YER155C, strain BEM2, active compounds read low 1 | locus YER167W, strain BCK2, active compounds read low 0.993 | locus YFR010W, strain ubp6, active compounds read low 0.992 | locus YGL078C, strain dbp3, active compounds read low 1.02 | locus YGL086W, strain mad1, active compounds read low 1.01 | locus YGL167C, strain pmr1, active compounds read low 0.994 | locus YGL173C, strain kem1, active compounds read low 1 | locus YGL227W, strain vid30, active compounds read low 1 | locus YGL240W, strain doc1, active compounds read low 0.978 | locus YGL248W, strain PDE1, active compounds read low 1.02 | locus YGL253W, strain hxk2, active compounds read low 1 | locus YGR078C, strain PAC10, active compounds read low 1.02 | locus YGR135W, strain pre9, active compounds read low 1.06 | locus YGR229C, strain SMI1, active compounds read low 0.959 | locus YGR252W, strain gcn5, active compounds read low 1.1 | locus YHR013C, strain ard1, active compounds read low 0.981 | locus YHR027C, strain rpn1, active compounds read low 0.998 | locus YHR030C, strain SLT2, active compounds read low 1.05 | locus YHR079C, strain IRE1 (second series), active compounds read low 1.02 | locus YHR079C, strain IRE1, active compounds read low 1.04 | locus YHR094C, strain hxt1, active compounds read low 1.01 | locus YHR129C, strain ARP1, active compounds read low 1.01 | locus YHR142W, strain chs7, active compounds read low 1.03 | locus YHR200W, strain rpn10, active compounds read low 1.04 | locus YIL066C, strain RNR3, active compounds read low 0.999 | locus YIL073C, strain SPO22, active compounds read low 1.04 | locus YIL125W, strain kgd1, active compounds read low 1.01 | locus YIR030C, strain dcg1, active compounds read low 1 | locus YJL092W, strain hpr5, active compounds read low 0.998 | locus YJL095W, strain BCK1 (second series), active compounds read low 1 | locus YJL095W, strain BCK1, active compounds read low 1.07 and 1.04 | locus YJL115W, strain asf1, active compounds read low 0.997 | locus YJL129C, strain trk1, active compounds read low 0.987 | locus YJL134W, strain LCB3, active compounds read low 1.01 | locus YJL154C, strain vps35, active compounds read low 1 | locus YJL164C, strain tpk1, active compounds read low 0.995 | locus YJL166W, strain qcr8, active compounds read low 1 | locus YJL168C, strain set2, active compounds read low 1.01 | locus YJL187C, strain SWE1 (second series), active compounds read low 1.04
